About 83,000 compounds went through this panel and 20% of them were active in at least one assay; those are over-represented in the sample as a whole.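 Percent growth is the endpoint: 0 to 100 indicates growth inhibition (40 means 60% inhibition), 0 means no net growth, and negative values indicate cell death.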 A number with no mark means an inactive call. Active and inactive are the calls of the source. How the source made its calls: active means growth percent below 10; inactive means the rest.
Tests used:
Assay in all cases: NCI-60 one-dose screen, 48 h (100 = growth as untreated, 0 = no growth, -100 = all killed)
Conditions in all cases: 10 µM unless noted
[1] = test system: SR leukemia
[2] = test system: RPMI-8226 leukemia
[3] = test system: OVCAR-8 ovarian
[4] = test system: OVCAR-5 ovarian
[5] = test system: OVCAR-4 ovarian
[6] = test system: SK-OV-3 ovarian
[7] = test system: IGROV1 ovarian
[8] = test system: OVCAR-3 ovarian
[9] = test system: HS 578T breast
[10] = test system: NCI/ADR-RES ovarian
[11] = test system: T-47D breast
[12] = test system: BT-549 breast
[13] = test system: MDA-MB-435 melanoma
[14] = test system: SW-620 colon
[15] = test system: MCF7 breast
[16] = test system: HCT-116 colon
[17] = test system: HCC-2998 colon
[18] = test system: KM12 colon

SMILES	growth [1]	growth [2]	growth [3]	growth [4]	growth [5]	growth [6]	growth [7]	growth [8]	growth [9]	growth [10]	growth [11]	growth [12]	growth [13]	growth [14]	growth [15]	growth [16]	growth [17]	growth [18]
O=C1C(Cl)=C(NCCN2CCOCC2)C(=O)c2ncccc21	-17.9% (active)	20.4%	31.1%	-22.8% (active)	95.8%	41.5%	-58.8% (active)	-63.5% (active)	1.02% (active)	67.8%	-40.8% (active)	-91.5% (active)	102%	-29.5% (active)	-50% (active)	-51.9% (active)	31.8%	62.9%
COc1cc(/C=C2\CN(S(=O)(=O)c3ccc(C)cc3)C/C(=C\c3cc(CN4CCCCC4)c(O)c(OC)c3)C2=O)cc(CN2CCCCC2)c1O	-14.6% (active)	-39.3% (active)	-66.4% (active)	-86.5% (active)	-72.7% (active)	115%	-67% (active)	-89.4% (active)	-33.4% (active)	-47.2% (active)	33.8%	-49% (active)	-82.6% (active)	-77.5% (active)	-74.4% (active)	-70.6% (active)	-87.2% (active)	-85.2% (active)
CN1CCN(CCOc2ccc(-c3cnc4c(-c5ccc(C(F)(F)F)cc5)cnn4c3)cc2)CC1	-8.03% (active)	1.38% (active)	27.2%	79.7%	57.2%	85.6%	38.8%	-3.51% (active)	56%	52.8%	27.1%	47.8%	11.8%	-63.1% (active)	10.3%	-55.3% (active)	33.1%	-28.1% (active)
COC(=O)Cc1nc(C#N)c(N(C)C)o1	94.9%	102%	101%	94.7%	107%	92.7%	103%	109%	87.1%	101%	89.6%	92.6%	103%	95.9%	94.9%	97.1%	103%	94.7%
COc1ccc(/C(C)=C(\c2ccc(OCCN3CCCCCC3)cc2)c2ccc(OC(=O)c3ccccc3)cc2)cc1	-8.34% (active)	19.5%	56.5%	72.1%	42.6%	81.4%	46.7%	64.6%	35.9%	60.7%	43.4%	63.6%	63%	44.8%	13.5%	19.4%	77.5%	38.4%
COc1cc2cc(NCc3ccc(OC(F)F)cc3)nc(C)c2cc1OC	53.1%	42.5%	71.3%	56.1%	74.2%	57.6%	48.2%	77%	77.6%	56.3%	71.1%	71.8%	68.4%	47.9%	86.1%	37.3%	78.2%	82.8%
CC(C)=CC(=O)N[C@@H]1CC2CCC3C(CC[C@@]4(C)C3CC[C@@H]4C(C)N(C)C)[C@@]2(C)C[C@@H]1O (stereo partly specified)	-39.8% (active)	-2.36% (active)	81.8%	81.4%	11.5%	81.3%	61.9%	46.5%	59.7%	52.5%	22.3%	66.1%	12.6%	28.2%	33.9%	27.1%	52%	38.2%
O=C1/C(=C/c2ccccc2)CN(C(=O)c2cccnc2)C/C1=C\c1ccccc1	4.69% (active)	-19.6% (active)	12.4%	10.8%	43.8%	40.2%	2.89% (active)	-16.2% (active)	21.4%	18.7%	9% (active)	-53.3% (active)	-27.7% (active)	-54.4% (active)	0.394% (active)	-87.6% (active)	-83.5% (active)	-40.1% (active)
O=C1CCC(C(=O)NN(c2ccccc2)c2ccccc2)N1 (stereo unspecified)	19.7%	17.8%	103%	99.2%	103%	96.6%	105%	95.4%	95.8%	111%	103%	30.2%	93.8%	100%	98%	15.5%	110%	87.3%
CC[C@H](Nc1nc(N)nc(C)c1C#N)c1nc2cccc(NCCCCCC(=O)NO)c2c(=O)n1-c1ccccc1	67.9%	62%	68.5%	44.2%	76.1%	53.1%	9.52% (active)	40.8%	13.2%	96.2%	1.28% (active)	39.4%	64.1%	68.3%	31.5%	71.3%	87%	80.3%
Cc1nc2sc(C(=O)Nc3ccccc3)c(N)c2cc1C(=O)/C=C/c1ccccc1	11.7%	-33.9% (active)	-1.16% (active)	16.6%	4.43% (active)	35.4%	-7.01% (active)	-47.5% (active)	12%	-10.7% (active)	1.62% (active)	-7.07% (active)	-38.2% (active)	-37.6% (active)	3.7% (active)	-66.9% (active)	-80.5% (active)	-42.1% (active)
CCOC(=O)c1c(C)nc2ccccc2c1/C=C/c1ccc(OC)cc1	56.6%	41.8%	57.6%	89.1%	54.6%	76.1%	66%	73.9%	81.6%	31.2%	22.2%	53.3%	61.7%	85.1%	63.9%	55.7%	77.8%	70.7%
CC/C=C\C/C=C/C=C1/C(=O)C=C[C@@H]1C/C=C\CCCC(=O)OC	5.21% (active)	1.81% (active)	13.2%	63.8%	85.4%	110%	65.4%	11.1%	11.9%	73.5%	16.7%	-21.9% (active)	-39.3% (active)	-14.3% (active)	18.6%	-76.1% (active)	62%	20.4%
O=C(Cn1nnc2ccccc21)Nc1ccc(-c2nc3ccccc3s2)cc1	40.2%	85.3%	98.5%	104%	72.2%	104%	97.5%	90.4%	112%	96.2%	66.9%	86.5%	95.9%	94.5%	28.9%	97.4%	93.7%	91.4%
O=C(O)CCCc1cnc2c3sccc3nc(SCc3c(Cl)cccc3Cl)n12	23.9%	51.6%	63.7%	80.5%	59.7%	36.5%	54.1%	7.34% (active)	39.5%	45.7%	24.9%	44.8%	6.44% (active)	27.3%	26.5%	21.7%	81.1%	21.7%
CCCCCCCCCCCCCCCCOC(=O)c1c(C)[nH]c(/C=C2\N=C(c3ccc[nH]3)C=C2OC)c1C	68.2%	-2.3% (active)	15.3%	78.4%	72.2%	70.4%	35.6%	47.6%	65.9%	26.6%	31.2%	55.1%	15.7%	10.9%	8.67% (active)	-0.291% (active)	24.3%	22.7%
CCOC(=O)c1c(-c2ccc(Cl)cc2)c(C#N)c2c(C#N)c(N)nn2c1N	11.9%	49.3%	75.9%	83.4%	77.3%	84.1%	62.2%	65.4%	75.3%	63.1%	46.5%	68.5%	5.38% (active)	52.6%	37.6%	59.5%	83.6%	58.7%
